# JMJD2A Tudor = qHTS Assay for Inhibitors of JMJD2A-Tudor Domain; Lysine-specific demethylase 4A (Homo sapiens), O75164; AlphaScreen JMJD2A-Tudor / H3K4me3 peptide binding; Potency, µM (top dose mostly 114 µM), usual class: inhibitors; hit rate 4.4% among 390,000; AID 504339, 2011; note: nearly all actives have a fitted effect of over 50% in size
# PLK1 PBD block = qHTS for Inhibitors of PLK1-PDB (polo-like kinase 1 - polo-box domain): Primary Screen; Serine/threonine-protein kinase PLK1 (Homo sapiens), P53350; Plk1 PBD binding of FITC phosphopeptide, fluorescence polarization; Potency, µM, most hits filed as inhibitors; hit rate 2.8% among 360,000; AID 720504, 2013; note: series mostly up to about 57 µM; nearly all actives have a fitted effect of over 65% in size
# Target sequence (P53350 whole entry, looked up, the tested form may be a part): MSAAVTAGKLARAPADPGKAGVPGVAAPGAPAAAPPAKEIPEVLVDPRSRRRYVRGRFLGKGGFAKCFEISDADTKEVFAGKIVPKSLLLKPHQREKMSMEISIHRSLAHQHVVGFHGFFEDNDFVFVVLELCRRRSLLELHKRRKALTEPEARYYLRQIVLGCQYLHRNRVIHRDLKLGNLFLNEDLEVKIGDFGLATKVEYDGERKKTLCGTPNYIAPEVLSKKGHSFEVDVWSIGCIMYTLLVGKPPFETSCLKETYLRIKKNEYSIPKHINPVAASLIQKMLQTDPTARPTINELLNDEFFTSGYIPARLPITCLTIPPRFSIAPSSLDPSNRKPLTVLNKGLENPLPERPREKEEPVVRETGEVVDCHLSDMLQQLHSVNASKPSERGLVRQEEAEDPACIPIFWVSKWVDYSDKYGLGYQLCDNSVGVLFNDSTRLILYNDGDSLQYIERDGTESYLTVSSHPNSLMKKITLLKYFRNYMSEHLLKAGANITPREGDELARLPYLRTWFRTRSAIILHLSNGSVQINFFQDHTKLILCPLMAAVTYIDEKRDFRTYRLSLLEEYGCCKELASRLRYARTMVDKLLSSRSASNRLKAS
# BAZ2B block = qHTS Assay for Inhibitors of BAZ2B | AID 504333, 2011 | hit rate 4.4% among 360,000 | AlphaScreen BAZ2B-H3K14Ac peptide displacement | Bromodomain adjacent to zinc finger domain protein 2B (Homo sapiens), Q9UIF8 | Potency, µM (series often up to 114 µM), actives largely listed as inhibitors; note: nearly all actives have a fitted effect of over 60% in size
#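 AlphaScreen luminescence quantifies BAZ2B engagement of H3K14Ac peptide; the protein and biotinylated peptide are both at 50 nM final, buffer PBS pH 7.4 with 0.01% Tween-20, all steps at room temperature.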
# HP1b binding inh = HTS for Inhibitors of HP1-beta Chromodomain Interactions with Methylated Histone Tails | Chromobox protein homolog 1 (Homo sapiens), P83916 | AlphaScreen HP1-beta / biotin-H3K9me3 peptide binding | Potency, µM (titrated, usually from 114 µM), usual class: inhibitors | hit rate 0.56% among 390,000; note: nearly all actives have a fitted effect of over 70% in size
#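 HP1-beta protein (50 nM final) preincubated 30 min at room temperature with biotinylated H3(1-18)K9me3 peptide (50 nM) in PBS pH 7.4, 0.01% Tween-20, then compound added for 30 min. AlphaScreen streptavidin donor/nickel chelate acceptor beads (10 ug/mL final), 30 min dark, luminescence read.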
# L3MBTL1 inh = qHTS Assay for the Inhibitors of L3MBTL1 | hit rate 0.66% among 230,000 | AID 485360, 2010 | Potency, µM (doses to about 57.1 µM), actives largely listed as inhibitors | Lethal(3)malignant brain tumor-like protein 1 (Homo sapiens), Q9Y468 | AlphaScreen L3MBTL1–H3K9me1 peptide binding; note: nearly all actives have a fitted effect of over 60% in size
#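 AlphaScreen proximity signal between nickel-chelate acceptor and streptavidin donor beads (final 10 ug/mL) reports binding of 50 nM L3MBTL1 to 75 nM biotin-H3 K9me1 peptide; complex incubated with compounds 30 min at room temperature; cefsulodin titration as control.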
# VDR inhibitor = Inhibitors of the vitamin D receptor (VDR): qHTS. hit rate 0.93% among 400,000. Potency, µM, actives largely listed as inhibitors. Vitamin D3 receptor (Homo sapiens), P11473. VDR-SRC2-3 peptide fluorescence polarization, 2 h
#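 Fluorescence polarization assay of small-molecule disruption of VDR binding to coregulator peptide SRC2-3. Compounds and controls pin-transferred, then read after 2 h incubation at ambient room temperature.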
# Numbers stand for hits; 0 = inactive; ? = inconclusive; - = not tested or not shown; ! = not active in a repeat; [ ] = dose if it differs, or a comment. A selection: hits, their analogues and other compounds. The true share with any hit is near 6.9%. Calls come from the whole dose curve; as a rule, active = well fitted curve in the direction sought with a large enough effect; inconclusive = small, poorly fitted or top-dose-only effect, or another doubt; inactive = no such curve, though single readings can be large; an effect the other way counts as inactive or inconclusive.
SMILES,JMJD2A Tudor,PLK1 PBD block,BAZ2B block,HP1b binding inh,L3MBTL1 inh,VDR inhibitor
Cc1ccc(N2CC(C)Cn3c2nc2c3c(=O)n(Cc3cccc(Cl)c3)c(=O)n2C)cc1 (stereo unspecified),0,-,0,0,-,0
CCOC(=O)C1CCN(Cc2cn[nH]c2-c2ccccc2)CC1,3.16µM,0,?,?,0,0
COCCN=C1Sc2nc3ccc(C)cc3cc2CN1Cc1cccs1,0,0,0,0,0,0
O=C(NCCc1ccc(Cl)cc1)c1cc(-c2ccccn2)nc2ccccc12,22.4µM,18.9µM,0,0,-,0
Clc1ccc(CN2CCN(/N=C/c3ccco3)CC2)cc1,?,0,?,?,-,0
COc1cc(/C=C2\SC(=S)N(Nc3ccccc3)C2=O)cc(OC)c1OC,?,0,22µM,?,?,0
O=S(=O)(c1ccc(Cl)cc1)N1CCC(N2CCCCCC2)CC1,2.51µM,0,79.4µM,?,-,0
NS(=O)(=O)c1cccc(NC(=O)c2cc3ccccc3o2)c1,?,21.2µM,0,0,0,0
CCOC(=O)c1cc(C#N)c(SCC(=O)c2cc(C#N)c(SC)nc2C)[nH]c1=O,79.4µM,?,0,0,0,?
Cn1c(=O)[nH]c2c(cnn2C)c1=O,0,0,-,0,-,0
CC(CNCC1CCCO1)COc1cccc2ccccc12 (stereo unspecified),1.8µM,0,?,?,0,0
COC(=O)c1cc(C(=O)NCC2CCCCC2)cc([N+](=O)[O-])c1,0,0,0,0,-,0
Cc1ccc(CNS(=O)(=O)c2cc(C(=O)Nc3cccc(C(F)(F)F)c3)ccc2F)cc1,0,-,0,0,-,0
Cc1nn(C)c(C(=O)Sc2cccc(Cl)c2)c1[N+](=O)[O-],0,4.23µM,0,0,0,39.8µM
Cc1ccc(NC(=O)C2CCN(S(=O)(=O)c3cc([N+](=O)[O-])ccc3Cl)CC2)nc1,45µM,0,-,0,0,0
O=C1CC(c2ccc(Cl)cc2)CC(=O)C1CS(=O)(=O)c1ccccc1 (stereo unspecified),0[11.4 µM],27µM,79µM,0,-,?
Cc1cccc(N2C(=O)c3ccc(C(=O)Nc4ccccn4)cc3C2=O)c1,0,0,0,0,-,0
O=C(NC1c2ccccc2-c2ccccc21)c1ccco1,56µM,21µM,0,0,0,0
CCn1nnnc1NCc1ccc(SC)cc1,0,0,0,0,0,0
O=C(Cc1ccccc1)NCc1n[nH]c(=S)n1-c1ccc(Br)cc1,?,11µM,0,0,-,?
O=C(NC1CCCCC1)c1ccc2c(c1)N(Cc1ccccc1Cl)C(=O)c1ccccc1S2,0,-,0,0,-,0
Cc1cc2c(s1)c1cnn(Cc3c(Cl)cccc3Cl)c(=O)c1n2C,0,-,-,-,-,-
CCN1/C(=C/C=C/c2sc3ccccc3[n+]2CC)Sc2ccccc21,0,0,14µM,0,28µM,7.9µM!
O=C(Nc1cccc(NC(=O)c2ccccc2Cl)c1)c1ccc([N+](=O)[O-])o1,0,0,0,0,-,0
CCC(CC)c1nnc(NC(=O)C2=NNC(=O)CC2)s1,?,0,?,0,0,0
SMILES,JMJD2A Tudor,PLK1 PBD block,BAZ2B block,HP1b binding inh,L3MBTL1 inh,VDR inhibitor
COc1cc(Cl)c(C)cc1NC(=O)NC1COc2ccccc2C1 (stereo unspecified),0,-,0,0,-,0
CC(C)C[C@@H](COCc1ccc(C(F)(F)F)cc1)N1CCN(C(=O)c2ccc(C(F)(F)F)cc2)CCC1=O,-,0,-,-,-,-
O=C(c1cc2ccccc2oc1=O)N(Cc1cccs1)Cc1cccs1,28µM,15µM,0,0,0,?
C=CCN1C=C2C(=O)C(C)(OC(=O)CCC(=O)OC)C(=O)C(Br)=C2C=C1c1ccc(OC)cc1 (stereo unspecified),?,?,?,0,-,?
CCOC1=C2[C@@H](CN(S(=O)(=O)c3ccc(C)cc3)[C@H]2c2cccs2)[C@H]2C(=O)N(c3ccccc3)C(=O)[C@H]2C1,-,0,-,-,-,-
COc1ccc(NCc2ccc3c(c2)OCO3)cc1Cl,44.7µM,0,39.8µM,?,0,0
COc1cccc(-n2c(=O)c3c(C)c(C)sc3n(CC(=O)NCc3ccc(C)cc3)c2=O)c1,0,-,0,0,-,0
COc1cccc(/C=N/NC(=O)C(=O)N2CCCCCC2)c1O,79µM,0,79µM,0,-,0
CCc1ccccc1NC(=O)CNC(=O)CCc1nc2sc3c(c2c(=O)[nH]1)CCCC3,?,0,50.1µM,0,?,0
COc1ccc(CCCc2n[nH]c(=S)o2)cc1,0,0,?,0,-,0
COc1ccc(C(=O)c2sc(Nc3ccccc3)nc2N)cc1,0,0,0,0,0,0
N#Cc1c(Nc2ccccc2C(F)(F)F)s[nH]c1=O,0,26.7µM,0,0,0,?
CCCNC(=S)N1CCC(NC(=O)C2CCCCC2)CC1,22µM,24µM,0,?,0,?
O=S(=O)(c1ccc2c(c1)CCC2)N1CCN(c2nc(-c3ccccc3)nc3ccccc23)CC1,0,-,-,0,-,0
O=C(O)c1cc2n(n1)C(C(F)(F)F)CC(C1CC1)N2 (stereo unspecified),0[11.4 µM],24µM,0,0,-,?
Cc1ccccc1Sc1ncccc1[N+](=O)[O-],?,0,-,0,-,?
COCC(C)NCc1ccc(OC)c(Br)c1 (stereo unspecified),17.8µM,0,50.1µM,?,0,0
Nn1c(Cc2ccccc2)n[nH]c1=S,10µM,0,0,0,0,0
N#Cc1c(N)sc2c1CCCCCC2,?,0,?,?,0,0
CCCNC(=S)N1CCN(C)CC1,8.9µM,0,40µM,?,0,0
Cc1nn(-c2ccccc2)c(-n2cccc2)c1C(=O)NCCc1ccc(Cl)cc1,0,-,0,0,-,0
Cc1ccc2[nH]c(=O)c(C(c3nnnn3Cc3ccccc3)N3CCc4ccccc43)cc2c1 (stereo unspecified),?,0,?,0,-,0
Cc1ccc(CNC(=O)COc2ccc(S(=O)(=O)N3CCOCC3)cc2)cc1,0,0,0,0,0,0
COC(=O)c1cc2sc(Cl)cc2n1CC(=O)Nc1cc(C)cc(C)c1,0,-,0,0,-,0
Cc1c(Cl)cnc(NC(=O)COC(=O)c2ccc3ncsc3c2)c1Cl,?,0,50.1µM,0,?,0
COc1ccc(N=C2S/C(=C\c3cccs3)C(=O)N2CC(C)C)cc1,?,0,?,0,0,0
O=C(NNC(=O)c1ccccc1OCc1ccccc1Cl)c1csc(N2CCOCC2)n1,0,0,0,0,-,0
CCCCn1c(=O)n(-c2cc(OC)ccc2OC)c(=O)c2c3c(sc21)CN(C(C)=O)CC3,0,-,0,0,-,0
